Screening results (PubChem)
Pf apPOL inh: Pf-apPOL DNA polymerase inhibition; Recombinant Pf-apPOL, molecular beacon fluorescence, 1.5 h; inhibition, % at 10 µM; actives 0.25% (n = 210,000); AID 1794808
mHTT-CaM PPI inh: inhibitors of human mutant huntingtin-calmodulin interaction; P42858; AlphaScreen His-mHTT/GST-CaM binding, luminescence; inhibition, % at 15 µM; actives 3.6% (n = 190,000); AID 1671202;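 also: 0% = both proteins with DMSO and 100% = one protein alone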
Target sequence (P42858 whole entry, looked up, stated change not applied): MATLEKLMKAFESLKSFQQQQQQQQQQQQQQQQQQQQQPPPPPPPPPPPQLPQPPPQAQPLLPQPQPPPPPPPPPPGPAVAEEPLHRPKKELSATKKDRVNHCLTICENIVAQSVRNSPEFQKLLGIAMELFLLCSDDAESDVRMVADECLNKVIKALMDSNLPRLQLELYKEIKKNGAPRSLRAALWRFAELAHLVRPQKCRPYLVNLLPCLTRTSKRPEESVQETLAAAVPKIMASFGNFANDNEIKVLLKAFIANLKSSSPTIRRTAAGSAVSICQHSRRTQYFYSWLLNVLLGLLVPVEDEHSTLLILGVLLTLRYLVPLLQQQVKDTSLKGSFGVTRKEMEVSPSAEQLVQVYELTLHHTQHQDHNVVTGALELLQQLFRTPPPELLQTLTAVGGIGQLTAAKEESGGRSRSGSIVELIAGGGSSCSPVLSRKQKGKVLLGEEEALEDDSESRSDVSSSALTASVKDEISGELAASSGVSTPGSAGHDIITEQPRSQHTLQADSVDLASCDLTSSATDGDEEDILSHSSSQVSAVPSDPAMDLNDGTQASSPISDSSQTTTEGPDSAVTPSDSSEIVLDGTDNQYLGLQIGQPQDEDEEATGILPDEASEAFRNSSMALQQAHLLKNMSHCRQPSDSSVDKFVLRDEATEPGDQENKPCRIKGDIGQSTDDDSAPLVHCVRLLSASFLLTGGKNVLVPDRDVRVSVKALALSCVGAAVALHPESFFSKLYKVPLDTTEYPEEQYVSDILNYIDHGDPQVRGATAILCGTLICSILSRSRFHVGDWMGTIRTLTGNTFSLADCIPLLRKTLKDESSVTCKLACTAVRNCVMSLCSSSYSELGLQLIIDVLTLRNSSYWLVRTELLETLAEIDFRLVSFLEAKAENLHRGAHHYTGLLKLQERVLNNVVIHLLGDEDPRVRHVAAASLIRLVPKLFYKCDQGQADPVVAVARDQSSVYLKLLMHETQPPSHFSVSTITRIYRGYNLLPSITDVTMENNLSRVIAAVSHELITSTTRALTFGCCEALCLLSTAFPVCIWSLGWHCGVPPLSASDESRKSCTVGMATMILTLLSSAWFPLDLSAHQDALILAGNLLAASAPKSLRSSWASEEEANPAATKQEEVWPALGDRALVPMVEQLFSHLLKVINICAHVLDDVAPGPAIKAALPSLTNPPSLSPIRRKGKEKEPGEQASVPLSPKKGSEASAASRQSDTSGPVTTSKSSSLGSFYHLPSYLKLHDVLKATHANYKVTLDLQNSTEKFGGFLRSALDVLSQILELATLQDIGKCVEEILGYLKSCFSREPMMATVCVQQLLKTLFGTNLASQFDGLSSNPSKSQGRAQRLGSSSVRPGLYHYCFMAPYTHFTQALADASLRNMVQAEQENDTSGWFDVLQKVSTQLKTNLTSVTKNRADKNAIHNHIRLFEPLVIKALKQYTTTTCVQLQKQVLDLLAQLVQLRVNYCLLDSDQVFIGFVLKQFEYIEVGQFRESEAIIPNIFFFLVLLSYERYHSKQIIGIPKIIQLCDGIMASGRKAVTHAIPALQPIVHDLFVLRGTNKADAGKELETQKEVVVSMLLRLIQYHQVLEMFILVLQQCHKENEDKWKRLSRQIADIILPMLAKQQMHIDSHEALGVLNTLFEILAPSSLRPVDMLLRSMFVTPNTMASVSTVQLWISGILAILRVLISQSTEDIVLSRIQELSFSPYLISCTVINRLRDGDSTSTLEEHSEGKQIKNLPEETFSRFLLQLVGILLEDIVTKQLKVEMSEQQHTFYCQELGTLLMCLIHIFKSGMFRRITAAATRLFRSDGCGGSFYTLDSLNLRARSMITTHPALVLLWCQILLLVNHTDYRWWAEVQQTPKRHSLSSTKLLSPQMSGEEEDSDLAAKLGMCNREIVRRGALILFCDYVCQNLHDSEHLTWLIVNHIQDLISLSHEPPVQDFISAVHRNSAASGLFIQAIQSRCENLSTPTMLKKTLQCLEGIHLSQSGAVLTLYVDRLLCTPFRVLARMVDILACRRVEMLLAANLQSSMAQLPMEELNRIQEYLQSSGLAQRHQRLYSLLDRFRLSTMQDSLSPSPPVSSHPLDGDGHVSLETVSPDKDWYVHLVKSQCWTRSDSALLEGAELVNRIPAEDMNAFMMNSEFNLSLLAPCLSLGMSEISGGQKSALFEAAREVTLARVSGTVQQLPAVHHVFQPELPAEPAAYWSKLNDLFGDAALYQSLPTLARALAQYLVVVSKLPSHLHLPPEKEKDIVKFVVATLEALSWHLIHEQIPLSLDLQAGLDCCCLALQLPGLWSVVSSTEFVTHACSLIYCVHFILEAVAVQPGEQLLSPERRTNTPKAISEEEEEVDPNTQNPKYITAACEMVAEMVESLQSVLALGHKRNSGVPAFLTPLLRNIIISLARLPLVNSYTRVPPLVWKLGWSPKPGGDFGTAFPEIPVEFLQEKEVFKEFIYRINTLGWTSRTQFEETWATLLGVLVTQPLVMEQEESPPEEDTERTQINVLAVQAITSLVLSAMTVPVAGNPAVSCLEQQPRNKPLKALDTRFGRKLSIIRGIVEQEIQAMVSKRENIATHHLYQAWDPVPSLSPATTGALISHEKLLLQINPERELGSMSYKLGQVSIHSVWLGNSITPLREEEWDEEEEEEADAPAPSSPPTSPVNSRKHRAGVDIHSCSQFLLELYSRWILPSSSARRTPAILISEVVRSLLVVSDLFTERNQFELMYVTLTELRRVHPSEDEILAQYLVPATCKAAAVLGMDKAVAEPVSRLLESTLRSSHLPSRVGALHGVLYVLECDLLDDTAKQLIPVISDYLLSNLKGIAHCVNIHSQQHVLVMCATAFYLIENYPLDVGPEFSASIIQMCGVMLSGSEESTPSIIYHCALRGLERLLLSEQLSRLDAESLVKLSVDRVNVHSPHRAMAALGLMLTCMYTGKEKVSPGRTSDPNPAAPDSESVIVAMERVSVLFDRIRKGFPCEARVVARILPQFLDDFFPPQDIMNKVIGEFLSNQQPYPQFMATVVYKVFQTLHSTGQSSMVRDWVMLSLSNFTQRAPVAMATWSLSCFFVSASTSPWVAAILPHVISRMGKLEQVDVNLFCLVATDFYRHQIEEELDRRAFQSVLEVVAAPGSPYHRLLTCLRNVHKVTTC
Numbers without * were called inactive; . = no result given; ! = not active in a repeat. An excerpt weighted towards active compounds, which were near 3.6% of everything screened. Rule as the data show it: active = inhibition above about 50%; inactive = the rest.

SMILES	Pf apPOL inh	mHTT-CaM PPI inh
O=C(Nc1ncc(Cc2ccccc2)s1)c1ccc([N+](=O)[O-])cc1	1.8	1.7
Cc1ccc(S(=O)(=O)n2c(C)nc3cc([N+](=O)[O-])ccc32)cc1C	2.4	-2.8
CCCc1cc(C2CCCN2Cc2cc(Br)ccc2O)no1 (stereo not drawn)	3.5	-14.2
Cc1nnc2ccc(S(=O)(=O)Nc3ccc(F)cc3)cn12	4.6	0.4
N#CC1=C(N)Oc2n[nH]c(-c3ccccc3)c2C12C(=O)Nc1ccccc12 (stereo not drawn)	-1.8	3.0
O=S(=O)(c1ccccc1)N1N=C(c2cccs2)CC1c1ccc(Br)cc1 (stereo not drawn)	-54.4	-4.0
COCCCNC(=O)c1cnn2c(C)c(Cc3ccccc3C)c(C)nc12	-7.8	42.0
Cc1ccnc(N2CCC(C(=O)NCC3CCN(Cc4cccc(Cl)c4)CC3)CC2)n1	3.5	6.8
O=C(Cc1cccs1)N1CCc2cc(S(=O)(=O)N3CCOCC3)ccc21	-2.0	2.2
Cc1c(C(=O)Nc2ccc3c(c2)OCO3)cccc1[N+](=O)[O-]	-7.3	13.0
Fc1ccc2c(c1)C1C=CCC1C(c1ccc(Cl)cc1)N2 (stereo not drawn)	-0.5	75.0*
CCNc1nc(-c2ccccc2)cs1	-11.5	.
CN1C(=O)C2CCCCN2c2ccc(C(=O)N3CCN(c4ccccn4)CC3)cc21 (stereo not drawn)	0.1	10.7
CCc1cc(C(=O)Nc2cc(F)ccc2C)no1	-2.5	-19.2
Cc1ccc(CNC(=O)N2CC3CCCN3c3ccccc32)cc1 (stereo not drawn)	-3.1	56.9*
CCCCOc1ccc(CNC(=O)C2CCCN(c3nccc4c(C)nn(C)c34)C2)cc1 (stereo not drawn)	-4.6	-1.4
COc1ccc(C2CC(=O)Nc3n[nH]c(-c4ccc(Cl)cc4)c32)cc1OC (stereo not drawn)	-1.3	4.8
Cc1ccc(O)c(C(=O)CC(=O)c2cccc(F)c2)c1	-2.1	42.9
CCN1CCN(c2ncc3c(n2)CCN(Cc2ccccc2F)C3)CC1	-3.1	56.3*
CC(C)CC1C(=O)N(Cc2cn(Cc3ccco3)nn2)CCS(=O)(=O)N1Cc1ccc(-c2ccc(F)nc2)cc1 (stereo not drawn)	-5.5	60.3*
Cc1ccc(C)c(NCc2ccncc2)c1	2.6	1.6
c1ccc(Nc2nc(-c3ccccn3)cs2)nc1	-0.5	100.2*
CCOc1ccc(C2OC(=O)Cc3cc(OCC)c(OCC)cc32)cc1OCC (stereo not drawn)	-0.3	7.0
O=C1CCCC2=C1C(c1ccccc1Cl)n1ncnc1N2 (stereo not drawn)	16.3	-1.0
c1ccc(-c2nnc3sc(C4CCCCC4)nn23)nc1	.	4.7
SMILES	Pf apPOL inh	mHTT-CaM PPI inh
CC(=O)N(C1=C(N2CCCCC2)C(=O)c2ccccc2C1=O)c1cccc(Cl)c1	3.4	75.7*
Cc1ccc(Cl)cc1N1CCN(C(=O)C2(S(=O)(=O)c3ccc(Cl)cc3)CC2)CC1	0.9	92.0*
O=C(Nc1cc(Cl)cc(Cl)c1)c1cc(S(=O)(=O)NCc2ccccc2)ccc1F	-6.8	10.0
O=C(c1ccco1)N1CCC(n2c(-c3ccco3)nc3cccnc32)C1 (stereo not drawn)	2.1	0.9
CN(C)c1ccc(CN2CCc3nc(Nc4ccc5c(c4)OCO5)ncc3C2)cc1	0.0	39.7
COc1ccc(CNC(=O)[C@@H]2CC=C[C@@H]3CCN(Cc4ccc(OC)c(OC)c4)C(=O)[C@@H]32)cc1	-4.8	5.7
CC(=O)N1CCc2cc(Br)cc(S(=O)(=O)NCCc3cccc(C)c3)c21	-6.9	55.0*
CN(C)c1ccc(/C=C/C=C/c2cccc[n+]2C)cc1	7.3	46.0
O=C(Cc1nc(-c2ccccn2)n[nH]1)NC1CCCC1	-10.3	98.4*
O=C(CSc1ccccc1)Nc1nnc(-c2cccs2)s1	-0.4	1.9
CN(C)c1ccc(CNC(=O)CCC(=O)N2CCCn3nc(-c4cccn4C)cc32)cc1	-0.7	73.8*
Cc1cc(C)c(C)c(S(=O)(=O)N2CCN(C)CC2)c1C	-3.1	-4.4
Cc1nc2nc(SCC(=O)NCC3CCCO3)nn2c(C)c1Cc1c(F)cccc1Cl (stereo not drawn)	35.0	70.0*
CCOc1ccc(N2CCN(C(=O)c3cccc(C)c3)C(C)C2=O)cc1 (stereo not drawn)	1.9	-0.8
CC(C)C[C@@H](CO)N(Cc1ccccc1)S(=O)(=O)N(Cc1ccccc1)[C@@H](CO)CC(C)C	-2.7	99.9*
Cc1ccc(NC(=O)CSc2nnc3c(n2)[nH]c2ccccc23)cc1Cl	3.4	53.0*
CCc1cccc2c1NC(c1ccc(OC)c([N+](=O)[O-])c1)C1CC=CC21 (stereo not drawn)	-6.9	59.0*
O=C1C(=Cc2ccc3c(c2)OCO3)Oc2c1ccc1c2CN(Cc2cccnc2)CO1	-167.5	24.9
COc1ccc(OC)c(C2C3=C(Nc4c2c(=O)n(C)c(=O)n4C)c2ccccc2C3=O)c1 (stereo not drawn)	-6.2	-1.0
O=c1[nH]c2ccc(Cl)cc2c(-c2ccccc2)c1[N+](=O)[O-]	-1.9	17.0
CCc1nc2c(NC(=O)c3ccccc3OC)cccn2n1	-1.0	2.8
O=C(Nc1ccc2c(c1)OCO2)C1CCN(c2cc(N3CCSCC3)ncn2)CC1	-6.0	47.6
Cc1cccc(N2CCN(C(=O)c3cn4c(n3)CN(CC(C)C)CC4)CC2)c1C	-7.9	71.4*
CCOc1ccc(/C=C2\Sc3ccccc3C2=O)cc1	1.6	1.0
Cc1cccc(C(=O)Nc2c3c(nn2-c2ccccc2C)CSC3)c1	-5.4	58.0*
SMILES	Pf apPOL inh	mHTT-CaM PPI inh
CCN(CC)c1ccc2cc(C(=O)Nc3ccc(F)cc3)c(=N)oc2c1	3.7	-13.0
CCN(C)C1=Nc2ccccc2Oc2ccc(NC(C)=O)cc21	-2.2	6.6
O=C(c1n[nH]c2ccccc12)N1CCc2c(nc[nH]c2=O)C1	-4.9	-2.5
O=S(=O)(Nc1cccc(F)c1)c1ccc(-c2ccccc2)cc1	-4.1	78.8*
CC(C)C(=O)N1CCCC(c2ccnc(Nc3ccccc3)n2)C1 (stereo not drawn)	-4.5	33.5
Cc1ccc(NC(=O)Cn2nc(N(C)C)c3ccccc3c2=O)cc1F	-2.7	4.8
COc1cc(C(=O)Nc2c(C)cc(O)cc2C)cc(OC)c1OC	3.0	-3.6
O=C(c1cccc(Cl)c1)N1CCC(=O)N([C@H](COCc2ccccc2)Cc2ccccc2)CC1	-4.1	66.3*
c1ccc(-c2csc(Nc3ncccn3)n2)nc1	-1.2	98.0*
Cc1cccc(C2CC(C(=O)N3CCSCC3)CN(Cc3ccccc3)C2)c1 (stereo not drawn)	2.9	76.9*
O=C1N=c2ccccc2=C1c1sc(Nc2ccc(Br)cc2)nc1O	6.4	28.0
N#C/C(=C\c1cccc(Br)c1)c1nn(CCO)c(N)c1C#N	-5.3	2.7
CC[N+]1(CC(O)COc2ccc(C34CC5CC(CC(C5)C3)C4)cc2)CCCC1 (stereo not drawn)	-3.3	28.1
